Screens deposited in PubChem BioAssay by several laboratories.
The list is not random: actives were taken first. Their share in the collection is about 4.5%.
tim23-1 inh: growth inhibitors of tim23-1 mutant yeast, primary screen, luminescence, uHTS. S. cerevisiae tim23-1 growth, BacTiter-Glo luminescence, 24 h. inhibition, % at 20 µM. 1.3% of 330,000 active;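 active means growth inhibition of the mutant yeast at or above 50%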;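 further: temperature-sensitive mutant grown at 25 °C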
TIM10 inh: growth inhibitors of isogenic TIM10 control yeast, primary screen, counter-screen for tim10-1 yeast inhibitor project, luminescence, uHTS; S. cerevisiae TIM10 strain growth, BacTiter-Glo luminescence, 24 h; inhibition, % at 10 µM; 1.4% of 330,000 active; AID 463195, 2010;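 active means inhibition of 40% or more at the single tested concentration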;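 further: wild-type TIM10 isogenic control strain grown at permissive 25 °C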
NLRP3 yeast inh: NALP3 inflammasome inhibitors in reconstituted yeast, primary screen, luminescence, uHTS; AID 2825, 2010; inhibition, % at 10 µM; 0.39% of 330,000 active; Yeast reconstituted NLRP3/ASC/caspase-1, beta-gal luminescence, 24 h;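 active means inhibition of 50% or more; inactive means inhibition below 50%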
SKKanGAS inh: S. pyogenes SKKanGAS growth inhibitors in kanamycin, primary screen, streptokinase expression inhibitor project, SKKanGAS strain, BacTiter-Glo luminescence. 1.3% of 300,000 active. inhibition, % at 7.5 µM. 6 h;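 active means mean replicate score, as percent of positive control median, at least 50; inconclusive means mean below 50 but one replicate at or above 50; inactive means mean and every replicate below 50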;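 further: strain carries kanamycin resistance gene driven by streptokinase promoter and grows in 40 µg/ml kanamycin; loss of luminescence reflects streptokinase promoter inhibition or plain growth inhibition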
tim10-1 inh: growth inhibitors of tim10-1 mutant yeast, primary screen, luminescence, uHTS; AID 463190, 2010; 2.2% of 330,000 active; S. cerevisiae tim10-1 ts strain growth, BacTiter-Glo, 24 h; inhibition, % at 20 µM;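 active means inhibition of at least 40%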;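 further: mutant grown at 25 °C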
PfHsp90 yeast 2: growth inhibition of PfHsp90-expressing yeast, primary screen, antimalarial PfHsp90 inhibitor project, S. cerevisiae, BacTiter-Glo luminescence, single point, set 2; BacTiter-Glo ATP, 48 h; yeast lacking PDR1 and PDR3 efflux regulators; inhibition, % at 9.4 µM; 0.32% of 310,000 active; AID 504621, 2011;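 active means every replicate shows inhibition above about 80%, whatever the replicate mean, limit read from the data; inconclusive means mean inhibition reaches the set limit but some replicate falls short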
tim10-1 confirm: growth inhibitors of tim10-1 mutant yeast, confirmation, single concentration, luminescence, S. cerevisiae | shares compounds with tim10-1 inh | S. cerevisiae tim10-1 ts strain growth, BacTiter-Glo, 24 h | inhibition, % at 20 µM | 56% of 7,400 active | AID 463213, 2010;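 active means inhibition of yeast growth at or above a set limit in either of two repeat tests at 20 µM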;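 further: tim10-1 mutant grown at permissive 25 °C to find synthetic lethal compounds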
TIM10 conf: growth inhibitors of wild-type TIM10 yeast, confirmation, counter-screen for tim10-1 synthetic lethality project, single concentration, luminescence, S. cerevisiae; shares compounds with TIM10 inh; S. cerevisiae tim10 strain growth, BacTiter-Glo luminescence, 24 h; inhibition, % at 10 µM; 63% of 4,600 active;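 active means inhibition of yeast growth at or above a set limit in either of two replicates at 10 µM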; further: this counterscreen used the strain with wild-type TIM10
Each line names hits and unclear results; the compound was inactive in the other large screens (follow-up assays come after a bar, where shown).

CCc1cccc(NC(=O)CN(c2ccc(C)cc2)S(=O)(=O)c2c(C)noc2C)c1	tim10-1 inh 49 | tim10-1 confirm 36
COCC(=O)Nc1sc2c(c1C(=O)OC)C(C(=O)OC)CC2 (centres undefined)	tim10-1 inh 43.4 | tim10-1 confirm inactive
COc1ccc(-c2cc(-c3ccc(O)cc3)nc(N)c2C#N)cc1	none
CC1CCCCC1NC(=O)COC(=O)c1ccc2c(=O)n3c(nc2c1)CCC3 (centres undefined)	none (no result: SKKanGAS inh)
CCC(C)N(CC(=O)Nc1cccc(C)c1C)C(=O)CCl (centres undefined)	TIM10 inh 53.6, tim10-1 inh 52.7 | tim10-1 confirm 47.2 | TIM10 conf 46.5
O=[N+]([O-])c1cc(C(F)(F)F)ccc1NCCCCNS(=O)(=O)c1ccc(Cl)cc1	none
CC(CC(=O)OCC(=O)NCc1ccc(Cl)cc1)c1ccccc1 (centres undefined)	none (no result: SKKanGAS inh)
COC(=O)CC1=NN(c2ccccc2)C(=O)/C1=C\c1ccc(OC)cc1	none
CCCNC(=O)c1ccc2snnc2c1	none
O=C(/C=C/c1cccs1)c1cc(F)ccc1OC(=O)N1CCOCC1	TIM10 inh 54, tim10-1 inh 53 | tim10-1 confirm 55 | TIM10 conf inactive
O=C1CC(N2CCC(c3nc4ccccc4o3)CC2)C(=O)N1c1cc(Cl)cc(Cl)c1 (centres undefined)	TIM10 inh 40.5, tim10-1 inh 40.8 (no result: PfHsp90 yeast 2) | tim10-1 confirm inactive | TIM10 conf inactive
Cc1cnc(NC(=O)c2cc(-c3ccccc3)nn2-c2ccccc2)s1	none (no result: tim23-1 inh, TIM10 inh, NLRP3 yeast inh, SKKanGAS inh, tim10-1 inh)
COc1ccc2[nH]cc(/C=C/C(=O)c3ccccc3)c2c1	TIM10 inh 71.0, tim10-1 inh 60.6 | tim10-1 confirm 52.3 | TIM10 conf 73.8
CC(=O)Nc1cccc(/C(C)=N/Nc2nc3ccccc3s2)c1	none
c1csc(C2Nc3cccc4cccc(c34)N2)c1	TIM10 inh 48, tim10-1 inh 53 | tim10-1 confirm 52 | TIM10 conf inactive
CC(C)(C)C1=CC(=O)C(=O)C(C(C)(C)C)=C1	TIM10 inh 40, tim10-1 inh 47, PfHsp90 yeast 2 103 | tim10-1 confirm 39 | TIM10 conf inactive
COc1cc(NC(=O)CN(C)Cc2cccc(F)c2)c(C)cc1[N+](=O)[O-]	none
C/C(=N/NC(=S)Nc1cccc(C)c1)c1cccc([N+](=O)[O-])c1	TIM10 inh 49.4, tim10-1 inh 51.9 | tim10-1 confirm 42.8 | TIM10 conf 40.6
Cc1ccc(-c2csc3nc[nH]c(=O)c23)cc1C	tim10-1 inh 41.3 | tim10-1 confirm inactive
COC1=C(c2ccccc2)C(=O)c2ccccc2C1=O	TIM10 inh 88.8, tim10-1 inh 80.1, PfHsp90 yeast 2 inconclusive (no result: SKKanGAS inh) | tim10-1 confirm 72.0 | TIM10 conf 90.5
Cc1ccc(CN(Cc2ccccn2)C(=O)Nc2c(F)cccc2F)cc1	none
CCOC(=O)N1CCN(S(=O)(=O)c2ccc(C(=O)N(CCN(CC)CC)c3nc4ccc(C)cc4s3)cc2)CC1	tim10-1 inh 48 | tim10-1 confirm 35 | TIM10 conf inactive
CCn1nnc2cc(C(=O)OCC(=O)N(C)Cc3cccc(F)c3)ccc21	none (no result: SKKanGAS inh)
O=C(NCc1ccco1)c1csc(Nc2ccccc2Cl)n1	TIM10 inh 42.3, tim10-1 inh 52.3 (no result: PfHsp90 yeast 2) | tim10-1 confirm 42.9 | TIM10 conf 29.7
